The panel holds about 79,000 compounds, 15% with a hit somewhere; the sample as a whole holds those more often. Rule as the data show it: active = growth inhibition above about 70%; inactive = the rest.
Assays:
[1] = NCI Yeast Anticancer Drug Screen. Data for the rad52 strain (AID 147);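 also: 0% = growth of vehicle-treated control cultures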; settings: S. cerevisiae rad52 mutant growth inhibition, hits give high values
Procedure, shortened: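 DNA repair-defective yeast; compound exposure; growth scored against vehicle controls.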

[2] = NCI Yeast Anticancer Drug Screen. Data for the wt1 strain (AID 149);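 also: 0% = growth of vehicle-treated wt1 cultures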; settings: S. cerevisiae wt1 strain (SPY 50644) growth inhibition, hits give high values
Procedure, shortened: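 Growth inhibition read against vehicle controls after compound exposure of the wt1 yeast strain.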

[3] = NCI Yeast Anticancer Drug Screen. Data for the rad50EPP+ strain (AID 151);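 also: 0% = growth of vehicle-treated control cultures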; settings: S. cerevisiae rad50 mutant strain, hits give high values
Procedure, shortened: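 rad50EPP+ yeast treated with test compounds. Readout: growth vs vehicle control.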

[4] = NCI Yeast Anticancer Drug Screen. Data for the mgt1 strain (AID 153); settings: S. cerevisiae mgt1 mutant growth inhibition, hits give high values
Procedure, shortened: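 Growth inhibition relative to vehicle controls was scored for the mgt1 yeast strain after compound exposure.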

[5] = NCI Yeast Anticancer Drug Screen. Data for the rad50 strain (AID 155);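 also: 0% = growth of vehicle-only cultures of the same strain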; settings: S. cerevisiae rad50 strain growth inhibition, hits give high values
Procedure, shortened: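 Readout: growth inhibition relative to vehicle-treated cultures. Compound exposure was carried out in a genetically defined yeast strain deficient in DNA damage repair.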

[6] = NCI Yeast Anticancer Drug Screen. Data for the mec2-1 strain (AID 157); settings: S. cerevisiae mec2-1 strain, hits give high values
Procedure, shortened: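 Growth inhibition is read against vehicle-treated controls after compound exposure of the mec2-1 yeast strain, which is defective in DNA damage repair or cell cycle control.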

[7] = NCI Yeast Anticancer Drug Screen. Data for the rad14 strain (AID 159);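 also: 0% = growth of vehicle-treated control cultures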; settings: S. cerevisiae rad14 strain growth inhibition, hits give high values
Procedure, shortened: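 Growth inhibition vs vehicle controls; genetically altered yeast strain (DNA damage repair defect) treated with test compounds.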

[8] = at 5.0 µM (retest, dose inferred, filed as 0.5)
[9] = at 50.0 µM (retest, dose inferred, filed as 5.0)

Measured: growth inhibition

Nc1ccc(/C=C/c2ccc3cccnc3c2)cc1
inactive: [1]; at 1.2 µM -3% | [1]; at 3.7 µM -3% | [1]; at 11.0 µM -1% | [1]; at 33.0 µM 11% | [1]; at 100.0 µM 29% | [2]; at 1.2 µM 0% | [2]; at 3.7 µM -1% | [2]; at 11.0 µM -3% | [2]; at 33.0 µM -4% | [2]; at 100.0 µM -7% | [3]; at 1.2 µM -2% | [3]; at 3.7 µM 1% | [3]; at 11.0 µM 8% | [3]; at 33.0 µM 34% | [3]; at 100.0 µM 41% | [4]; at 1.2 µM 0% | [4]; at 3.7 µM 1% | [4]; at 11.0 µM -3% | [4]; at 33.0 µM -3% | [4]; at 100.0 µM 22% | [5]; at 1.2 µM 5% | [5]; at 3.7 µM 29% | [5]; [8] 5% | [5]; at 11.0 µM 23% | [5]; at 33.0 µM 14% | [5]; [9] 28% | [5]; at 50.0 µM 10.8% | [5]; at 100.0 µM 29% | [6]; at 1.2 µM -2% | [6]; at 3.7 µM -2% | [6]; [8] -1% | [6]; at 11.0 µM -3% | [6]; at 33.0 µM 1% | [6]; [9] 17% | [6]; at 50.0 µM 1.95% | [6]; at 100.0 µM 6% | [7]; at 1.2 µM 1% | [7]; at 3.7 µM 4% | [7]; at 11.0 µM 5% | [7]; at 33.0 µM 13% | [7]; at 100.0 µM 28%
